From the supplement of paper PMC10498489
In all, about 2,300 compounds went through this assay and about 330 (14%) showed activity. Only a sample is shown. A number with no mark means an inactive call.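 Rule for the calls: active = median modified Z-score above 1.96; inactive = 1.96 or below.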

system: HepG2 Srxn1-GFP reporter cells (+30 nM CDDO-Me); assay: Srxn1-GFP intensity median modified Z-score relative to plate median; higher = stronger NRF2 / oxidative stress reporter activation, active = hit call of the paper; conditions: 10 µM; exposure time: 24h
Procedure, shortened: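 HepG2 Srxn1-GFP BAC reporter cells were seeded at 20,000 per well in 96-well plates and co-exposed for 24 h to compound at 10 μM and an NRF2 activator at 30 nM, with DMSO at ≤0.1%, in three replicate plates. Cells were fixed with formaldehyde, stained with Hoechst and imaged by confocal microscopy, and cytoplasmic GFP was measured per cell, with images holding under 100 cells discarded. The reported value is the median over replicates of each plate's modified Z-score of GFP intensity. For this score, scaling used 1.4826 × median absolute deviation.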

SMILES | Srxn1-GFP intensity median modified Z-score
CC1OC(O[C@H]2/C=C/C=C/C=C/C=C/C=C/C=C/C=C/[C@H](C)[C@@H](O)[C@@H](C)[C@H](C)OC(=O)CC(O)CC(O)CCC(O)C(O)CC(O)C[C@]3(O)C[C@H](O)C(C(=O)O)C(C2)O3)C(O)[C@H](N)C1O (some centres undefined) [euspeclibcmpd24] | 1.97 (active)
CCCC(NC(C)C(=O)N1C(C(=O)O)C[C@@H]2CCCC[C@@H]21)C(=O)OCC (some centres undefined) [euspeclibcmpd721] | -0.404
COc1ccc(=NS(=O)(=O)c2ccc(N)cc2)[nH]n1 [euspeclibcmpd409] | -0.327
CCCCCCCCCCCCCCCCOP(=O)(O)OCC[N+](C)(C)C [euspeclibcmpd1120] | 1.47
NC(=O)c1ncn(C2O[C@H](CO)[C@@H](O)[C@H]2O)c1N (some centres undefined) [euspeclibcmpd855] | 0.445
CCCC(=O)O[C@]1(C(=O)CO)CCC2[C@@H]3CC=C4CC(=O)CC[C@]4(C)C3[C@@H](O)C[C@@]21C (some centres undefined) [euspeclibcmpd566] | -0.863
Cc1nc2ccccc2n1Cc1ccc(Cl)cc1 [euspeclibcmpd2199] | 5.5 (active)
COC(=O)C[C@H]1C(C)(C)C(=O)C2CC3=C4CC(=O)O[C@@H](c5ccoc5)[C@]4(C)CCC3[C@@]1(C)C2=O (stereo partly drawn) [euspeclibcmpd2085] | -0.00623
CCCC(C(N)=O)c1ccccc1 (centres undefined) | 1.53
NC(Cc1cc(I)c(Oc2cc(I)c(O)c(I)c2)c(I)c1)C(=O)O (centres undefined) [euspeclibcmpd345] | -0.572
CC(=O)N=c1[nH]cc([N+](=O)[O-])s1 [euspeclibcmpd793] | 0.152
CC1(C)C(=O)C2C[C@@]3(O)C4=CC(=O)O[C@@H](c5ccoc5)[C@]4(C)CCC3[C@](C)(C2=O)[C@H]1CC(=O)O (some centres undefined) [euspeclibcmpd1558] | -0.051
Cc1cc(O)c(C)c(O)c1C(=O)O [euspeclibcmpd2002] | -0.247
O=c1[nH]c(=O)n(C2C[C@H](O)[C@@H](CO)O2)cc1C(F)(F)F (some centres undefined) [euspeclibcmpd660] | 2.21 (active)
O=C(O)c1ccccc1OP(=O)(O)O [euspeclibcmpd1073] | -0.579
OC[C@H]1O[C@@H](O[C@@H]2[C@@H](CO)O[C@](O)(CO)[C@H]2O)[C@H](O)[C@@H](O)[C@H]1O [euspeclibcmpd170] | 0.208
CC(=O)OCC(=O)[C@@]12OC(C)(C)O[C@@H]1CC1C3CC(F)=C4CC(=O)C=C[C@]4(C)[C@@]3(F)[C@@H](O)C[C@@]12C (some centres undefined) [euspeclibcmpd130] | -0.571

SMILES | Srxn1-GFP intensity median modified Z-score
CC(C)(CO)C(=O)C(O)NCCCO (centres undefined) [euspeclibcmpd2342] | -0.119
COc1ccc(/C=C/C(=O)O)cc1OC [euspeclibcmpd2368] | -0.475
Cc1cnn(CCC(=O)NC2CCCN(c3ccc(C)nn3)C2)c1 (centres undefined) | 1.37
CCCCCCCCCCCCCCCC(=O)OCC(O)CO (centres undefined) [euspeclibcmpd1622] | -0.224
Cn1c(=O)c2nc[nH]c2n(C)c1=O [euspeclibcmpd290] | -0.062
C=C(C)[C@@H]1CC[C@]2(CO)CC[C@]3(C)[C@H](CCC4[C@@]5(C)CC[C@H](O)C(C)(C)C5CC[C@]43C)C12 (stereo partly drawn) [euspeclibcmpd1538] | 10.7 (active)
COc1ccc2c(=O)cc(-c3ccccc3OC)oc2c1 [euspeclibcmpd2182] | 0.253
NCCC(=O)C(O)N[C@@H]1C[C@H](N)[C@@H](O[C@H]2O[C@H](CN)[C@@H](O)[C@H](O)[C@H]2O)[C@H](O)[C@H]1O[C@H]1O[C@H](CO)[C@@H](O)[C@H](N)C1O (stereo partly drawn) [euspeclibcmpd967] | -0.34
OC[C@@H](O)[C@@H](O)[C@H](O)[C@@H](O)CO [euspeclibcmpd2147] | -0.0321
CCN(CC)Cc1ccc(N=c2cc[nH]c3cc(Cl)ccc23)cc1O [euspeclibcmpd22] | 3.72 (active)
CCCCCC(CC(=O)O)C(=O)O (centres undefined) [euspeclibcmpd1642] | -0.141
CN[C@H]1C[C@@H](N)[C@H](O)[C@@H](O[C@@H]2O[C@H](CO)[C@@H]3OC4(O[C@@H]3[C@@H]2O)O[C@H](C(N)CO)[C@H](O)[C@H](O)[C@H]4O)[C@@H]1O (some centres undefined) [euspeclibcmpd1459] | -0.136
CCc1[nH]c(=N)[nH]c(=N)c1-c1ccc(Cl)cc1 [euspeclibcmpd259] | 1.02
CC(=O)OC1CCC2(C)C(=CC=C3C2CCC2(C)C3CCC2C(C)/C=C/C(C)C(C)C)C1(C)C (centres undefined) [euspeclibcmpd1343] | 1.93
Cc1cc(/C=C/c2ccc3cc(N(C)C)ccc3[n+]2C)c(C)n1-c1ccccc1 [euspeclibcmpd260] | 28.6 (active)
CC(C)(CO)C(=O)C(O)NCCCO (centres undefined) [euspeclibcmpd2316] | -0.0436
CC(=O)c1ccc(O[C@@H]2O[C@H](CO)[C@H](O)[C@H](O)[C@H]2O)cc1 | 1.43
